# Records with an inconclusive call do not appear. Where a call stands in place of a potency, no number is given. A number with no mark means an inactive call. The source made the active and inactive calls. Unless noted, the call rests on the fitted dose curve; in most records, active means well fitted curve in the direction sought with a large enough effect in the repeat runs; inconclusive means weak or mixed curves; inactive means no such curve, though single readings can be large; an effect the other way counts as inactive or inconclusive.
# Key:
# [1] = qHTS assay to identify small molecule antagonists of the thyroid receptor (TR) signaling pathway - cell viability counter screen (AID 743064); further: nearly all actives have a fitted effect of over 50% in size; further: potency means the concentration at half of the fitted maximal effect
# Procedure, shortened: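 Same-well viability check: GH3.TRE-Luc cells stimulated with 1 nM T3 alongside test compound for 23.5 h, followed by CellTiter-Fluor fluorescence.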
# [2] = qHTS assay to identify small molecule antagonists of the thyroid receptor (TR) signaling pathway (AID 743065); further: nearly all actives have a fitted effect of over 55% in size; further: potency means the concentration at half of the fitted maximal effect
# Procedure, shortened: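 GH3.TRE-Luc rat pituitary cells (two TREs driving luciferase) were dosed with compound, then stimulated with 1 nM T3 (final) for 23.5 h at 37 C. ONE-Glo luminescence was the read-out, with CellTiter-Fluor fluorescence as the cytotoxicity counter-screen.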
# [3] = qHTS assay to identify small molecule antagonists of the estrogen receptor alpha (ER-alpha) signaling pathway - cell viability counter screen (AID 743074; calls by dose curve;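 further: HEK293 cells carrying ER-alpha-UAS-bla reporter stimulated with 17beta-estradiol; nearly all actives have a fitted effect of over 45% in size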)
# [4] = target: Estrogen receptor (Homo sapiens) (UniProt P03372); assay: qHTS assay to identify small molecule agonists of the estrogen receptor alpha (ER-alpha) signaling pathway (AID 743075; calls by dose curve; further: potency means the concentration at half of the fitted maximal effect)
# Estrogen receptor (Homo sapiens), sequence (P03372 whole entry, looked up): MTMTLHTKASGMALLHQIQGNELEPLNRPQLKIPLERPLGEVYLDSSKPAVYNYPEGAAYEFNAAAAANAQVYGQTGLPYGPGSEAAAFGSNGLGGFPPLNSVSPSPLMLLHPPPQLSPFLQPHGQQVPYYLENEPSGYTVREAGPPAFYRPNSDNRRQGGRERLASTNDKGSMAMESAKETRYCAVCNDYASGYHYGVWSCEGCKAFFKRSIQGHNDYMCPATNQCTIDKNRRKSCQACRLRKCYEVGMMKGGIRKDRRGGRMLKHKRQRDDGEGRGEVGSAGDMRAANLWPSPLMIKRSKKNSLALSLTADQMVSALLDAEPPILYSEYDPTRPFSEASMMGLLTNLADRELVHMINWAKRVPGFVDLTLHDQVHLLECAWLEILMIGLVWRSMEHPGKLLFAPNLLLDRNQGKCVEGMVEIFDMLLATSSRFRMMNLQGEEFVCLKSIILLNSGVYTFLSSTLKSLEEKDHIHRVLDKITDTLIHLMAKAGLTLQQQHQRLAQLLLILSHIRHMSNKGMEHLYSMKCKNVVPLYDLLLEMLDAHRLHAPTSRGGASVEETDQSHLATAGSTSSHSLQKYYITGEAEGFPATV
# [5] = target: Estrogen receptor (Homo sapiens) (UniProt P03372); assay: qHTS assay to identify small molecule agonists of the estrogen receptor alpha (ER-alpha) signaling pathway using the BG1 cell line (AID 743079); details: BG1Luc4E2 cells, ERE-luciferase agonist, 22 h; activation: at 70.3 µM (top of the series); further: nearly all actives have a fitted effect of over 20% in size
# [6] = qHTS assay to identify small molecule antagonists of the estrogen receptor alpha (ER-alpha) signaling pathway using the BG1 cell line (AID 743080; calls by dose curve;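 further: BG1 cells stimulated with 17beta-estradiol alongside compound; nearly all actives have a fitted effect of over 25% in size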)
# Procedure, shortened: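 After 5 days in phenol-red-free 10% charcoal-stripped FBS medium, BG1-Luc-4E2 cells were seeded, left 24 h at 37 C, co-treated with compounds and 17beta-estradiol for 21.5 h, then assayed for viability and luciferase.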
# [7] = qHTS assay to identify small molecule antagonists of the estrogen receptor alpha (ER-alpha) signaling pathway using the BG1 cell line - cell viability counter screen (AID 743081);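 further: compound given together with 17beta-estradiol as the ER stimulus; nearly all actives have a fitted effect of over 45% in size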; further: potency means the concentration at half of the fitted maximal effect
# [8] = target: Aryl hydrocarbon receptor (Homo sapiens) (UniProt P35869); assay: qHTS assay to identify small molecule that activate the aryl hydrocarbon receptor (AhR) signaling pathway (AID 743085); further: nearly all actives have a fitted effect of over 15% in size; further: potency means the concentration at half of the fitted maximal effect;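 on activation: HG2L7.5c1 human HepG2 liver cells with stably integrated DRE-driven firefly reporter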
# Aryl hydrocarbon receptor (Homo sapiens), sequence (P35869 whole entry, looked up): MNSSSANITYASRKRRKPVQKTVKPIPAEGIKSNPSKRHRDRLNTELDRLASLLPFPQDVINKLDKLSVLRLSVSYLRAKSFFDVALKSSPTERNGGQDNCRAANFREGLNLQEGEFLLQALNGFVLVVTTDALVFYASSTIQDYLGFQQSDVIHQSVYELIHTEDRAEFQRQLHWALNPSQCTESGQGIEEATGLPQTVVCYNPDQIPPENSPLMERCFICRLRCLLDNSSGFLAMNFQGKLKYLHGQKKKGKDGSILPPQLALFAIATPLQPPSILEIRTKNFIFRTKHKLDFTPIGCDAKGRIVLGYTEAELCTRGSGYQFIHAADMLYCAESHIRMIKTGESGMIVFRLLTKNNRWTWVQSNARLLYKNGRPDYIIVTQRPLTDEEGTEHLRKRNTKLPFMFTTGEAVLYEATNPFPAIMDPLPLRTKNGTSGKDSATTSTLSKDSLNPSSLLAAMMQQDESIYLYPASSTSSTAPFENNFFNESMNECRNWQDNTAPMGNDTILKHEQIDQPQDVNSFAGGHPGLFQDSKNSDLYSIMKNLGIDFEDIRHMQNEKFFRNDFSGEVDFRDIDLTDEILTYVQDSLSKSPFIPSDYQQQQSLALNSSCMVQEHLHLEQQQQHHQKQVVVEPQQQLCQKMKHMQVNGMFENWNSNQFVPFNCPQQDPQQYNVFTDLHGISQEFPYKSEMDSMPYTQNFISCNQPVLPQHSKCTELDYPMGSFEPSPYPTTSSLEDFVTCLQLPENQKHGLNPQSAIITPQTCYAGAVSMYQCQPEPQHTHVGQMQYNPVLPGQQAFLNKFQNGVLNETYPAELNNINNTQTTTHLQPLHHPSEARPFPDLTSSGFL
# Procedure, shortened: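 Reporter assay in engineered HepG2 line HG2L7.5c1, whose plasmid carries twenty dioxin responsive elements upstream of firefly luciferase. Treatment lasted 24 h at 37C; ONE-Glo luminescence gauged induction.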
# [9] = target: Nuclear receptor subfamily 1 group I member 2 (Rattus norvegicus) (UniProt Q9R1A7); assay: Rat pregnane X receptor (rPXR) activation by small molecules, qHTS assay (AID 1346983); details: rPXR luciferase reporter cells, One-Glo luminescence, 24 h; max activation: hits give high values; further: nearly all actives have a fitted effect of over 20% in size
# Nuclear receptor subfamily 1 group I member 2 (Rattus norvegicus), sequence (Q9R1A7 whole entry, looked up): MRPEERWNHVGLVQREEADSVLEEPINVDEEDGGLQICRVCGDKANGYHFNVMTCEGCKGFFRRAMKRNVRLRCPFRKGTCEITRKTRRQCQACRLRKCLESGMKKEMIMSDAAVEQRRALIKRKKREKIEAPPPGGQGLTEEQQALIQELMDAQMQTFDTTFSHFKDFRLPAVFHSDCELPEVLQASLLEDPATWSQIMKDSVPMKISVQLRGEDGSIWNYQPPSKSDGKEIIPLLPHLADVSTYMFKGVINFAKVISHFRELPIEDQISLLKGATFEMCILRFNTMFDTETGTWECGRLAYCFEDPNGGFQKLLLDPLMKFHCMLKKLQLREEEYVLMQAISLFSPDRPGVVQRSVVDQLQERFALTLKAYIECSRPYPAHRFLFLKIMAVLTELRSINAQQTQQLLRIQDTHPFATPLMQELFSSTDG
# Procedure, shortened: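 Cell-based rPXR activation assay: rPXR cells, 2,000 per well, rested 5hr at 37 C, then exposed to compounds in DMSO for 24 hr at 37 C. Luciferase activity read by One-Glo luminescence after 30 min at room temperature.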
# [10] = target: Nuclear receptor subfamily 1 group I member 2 (Homo sapiens) (UniProt O75469); assay: CYP3A4 induction through human pregnane X receptor (PXR) by small molecules, qHTS assay (AID 1346984); further: nearly all actives have a fitted effect of over 40% in size; further: potency means the concentration at half of the fitted maximal effect
# Procedure, shortened: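 DPX-2 reporter cells; 24h cpd, 37C; Luciferin-IPA 3uM final x3h; One-Glo 30 min RT; lumi read.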
# Aromatase (Homo sapiens) = Aromatase (Homo sapiens) (UniProt P11511); assay: qHTS assay to identify aromatase inhibitors (AID 743083); further: nearly all actives have a fitted effect of over 55% in size; further: potency means the concentration at half of the fitted maximal effect
# Aromatase (Homo sapiens), sequence (P11511 whole entry, looked up): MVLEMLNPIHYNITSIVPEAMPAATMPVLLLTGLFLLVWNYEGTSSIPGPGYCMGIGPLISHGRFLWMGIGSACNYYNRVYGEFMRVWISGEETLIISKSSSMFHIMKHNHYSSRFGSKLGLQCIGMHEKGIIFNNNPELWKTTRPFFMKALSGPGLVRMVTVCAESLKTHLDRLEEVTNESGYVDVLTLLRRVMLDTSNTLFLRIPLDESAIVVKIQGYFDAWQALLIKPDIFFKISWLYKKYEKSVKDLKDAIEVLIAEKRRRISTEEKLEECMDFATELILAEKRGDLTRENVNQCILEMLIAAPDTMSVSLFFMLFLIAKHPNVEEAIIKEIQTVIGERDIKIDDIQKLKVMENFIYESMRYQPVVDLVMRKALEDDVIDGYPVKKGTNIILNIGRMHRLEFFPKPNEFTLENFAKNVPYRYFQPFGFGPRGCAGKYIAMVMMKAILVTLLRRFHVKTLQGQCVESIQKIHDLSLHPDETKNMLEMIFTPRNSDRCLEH
# [11] = qHTS assay to identify aromatase inhibitors - cell viability counter screen (AID 743084);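 further: cells stimulated with testosterone during compound exposure; nearly all actives have a fitted effect of over 55% in size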; further: potency means the concentration at half of the fitted maximal effect
# [12] = qHTS assay to identify small molecule that activate the aryl hydrocarbon receptor (AhR) signaling pathway - cell viability counter screen (AID 743086); further: nearly all actives have a fitted effect of over 45% in size; further: potency means the concentration at half of the fitted maximal effect
# Procedure, shortened: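 HepG2-AhR-luc (HG2L7.5c1) cells, 4000/well, treated 24 h at 37 C with compound; viability measured as CellTiter-Fluor fluorescence after 30 min in the same wells as the luciferase read.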
# [13] = target: Peroxisome proliferator-activated receptor gamma (Homo sapiens) (UniProt P37231); assay: qHTS assay to identify small molecule agonists of the peroxisome proliferator-activated receptor gamma (PPARg) signaling pathway (AID 743094; active means well fitted activation curve with a large enough effect in the signal ratio in the repeat runs, not every such curve was filed as active; the % refers to the signal ratio)
# Peroxisome proliferator-activated receptor gamma (Homo sapiens), sequence (P37231 whole entry, looked up): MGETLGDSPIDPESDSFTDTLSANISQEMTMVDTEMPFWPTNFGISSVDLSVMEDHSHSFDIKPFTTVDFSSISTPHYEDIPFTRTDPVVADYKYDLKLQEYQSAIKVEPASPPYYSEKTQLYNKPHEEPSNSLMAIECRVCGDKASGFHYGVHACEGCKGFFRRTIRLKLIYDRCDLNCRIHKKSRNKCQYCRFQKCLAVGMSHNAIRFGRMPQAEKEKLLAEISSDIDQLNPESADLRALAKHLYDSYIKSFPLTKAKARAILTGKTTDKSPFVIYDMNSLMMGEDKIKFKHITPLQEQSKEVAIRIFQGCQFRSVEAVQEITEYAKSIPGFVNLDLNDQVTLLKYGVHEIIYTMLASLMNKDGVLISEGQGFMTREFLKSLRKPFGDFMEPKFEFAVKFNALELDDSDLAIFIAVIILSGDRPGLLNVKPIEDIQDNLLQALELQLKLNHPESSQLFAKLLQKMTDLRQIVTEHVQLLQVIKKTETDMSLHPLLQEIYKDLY
# Procedure, shortened: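 Stably transfected HEK293H cells (GeneBLAzer PPARg UAS-bla) were incubated with test substances for 17 h at 37C after a 5 h pre-incubation; beta-lactamase activity was then detected by FRET substrate fluorescence.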
# [14] = target: Nuclear receptor subfamily 1 group I member 2 (Homo sapiens) (UniProt O75469); assay: Human pregnane X receptor (PXR) activation by small molecules, qHTS assay (AID 1346985); further: nearly all actives have a fitted effect of over 40% in size; further: potency means the concentration at half of the fitted maximal effect
# Procedure, shortened: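 DPX-2 cells (HepG2 co-transfected with a PXR response element and a CYP3A4-promoter luciferase construct) were seeded at 2,000 per well, rested 5 hr at 37C, then exposed to DMSO-dissolved compounds for 24 hr. Activation was read as luciferase luminescence.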
# [15] = system: thyroid hormone receptor (rat, GH3 cells); assay: qHTS assay to identify small molecule agonists of the thyroid receptor (TR) signaling pathway (AID 743066; calls by dose curve)
# [16] = target: Estrogen receptor (Homo sapiens) (UniProt P03372); assay: qHTS assay to identify small molecule antagonists of the estrogen receptor alpha (ER-alpha) signaling pathway (AID 743069; active means well fitted curve in the direction sought with a large enough effect in the signal ratio in the repeat runs, not every such curve was filed as active; the % refers to the signal ratio)
# Procedure, shortened: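 HEK293 ER-alpha-UAS-bla GripTite cells, held overnight in 2% charcoal-stripped FBS, 5,000 cells/well, preincubated 4 h, then compound plus 17beta-estradiol for 18 h at 37C. Beta-lactamase read by LiveBLAzer B/G FRET substrate, 2 h at room temperature.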
Structure (SMILES),Potency [1],Potency [2],Potency [3],Potency [4],Potency [5],Potency [6],Potency [7],Potency [8],max activation [9],Potency [10],Potency (Aromatase (Homo sapiens)),Potency [11],Potency [12],Potency [13],Potency [14],Potency [15],Potency [16]
CCc1ccc2c(c1)N(CC(C)CN(C)C)c1ccccc1S2 (stereo not drawn),11.9 µM (active),11.9 µM (active),inactive,inactive,inactive,inactive,inactive,inactive,1.61%,12.6 µM (active),,,,,,,
OCCN1CCN(CC/C=C2/c3ccccc3Sc3ccc(Cl)cc32)CC1,10.1 µM (active),11.4 µM (active),inactive,,,,inactive,inactive,-1.76%,inactive,inactive,inactive,inactive,inactive,inactive,,
O=C(CCCN1CCC(n2c(=S)[nH]c3ccccc32)CC1)c1ccc(F)cc1,,26.6 µM (active),inactive,inactive,,,,11.9 µM (active),,,,inactive,inactive,,,,
C=C[C@]1(C)C[C@@H](OC(=O)CSC(C)(C)CNC(=O)[C@H](N)C(C)C)[C@]2(C)[C@H](C)CC[C@]3(CCC(=O)[C@H]32)[C@@H](C)[C@@H]1O,2.66 µM (active),13.3 µM (active),inactive,inactive,,,5.96 µM (active),inactive,,inactive,21.1 µM (active),2.98 µM (active),3.76 µM (active),,8.91 µM (active),inactive,inactive
C=C[C@]1(C)C[C@@H](OC(=O)CSCCN(CC)CC)[C@]2(C)[C@H](C)CC[C@]3(CCC(=O)[C@H]32)[C@@H](C)[C@@H]1O,10.6 µM (active),23.7 µM (active),inactive,inactive,inactive,inactive,10.6 µM (active),inactive,,inactive,inactive,,,inactive,15.8 µM (active),inactive,
O=C(OCCO)c1ccccc1O,inactive,inactive,inactive,inactive,inactive,inactive,inactive,inactive,,,inactive,inactive,inactive,inactive,,inactive,inactive
C/C=C(/CC[C@@H](C)[C@H]1CC[C@H]2C3=CC[C@H]4[C@H](C)[C@@H](O)CC[C@]4(C)[C@H]3CC[C@]12C)C(C)C,inactive,,inactive,,,,inactive,inactive,,,inactive,inactive,inactive,inactive,,inactive,
CN1CCCC(CN2c3ccccc3Sc3ccccc32)C1 (stereo not drawn),11.9 µM (active),11.9 µM (active),inactive,inactive,inactive,,inactive,inactive,-5.65%,,,inactive,inactive,inactive,,,
CCC(=O)OCC(=O)[C@@]1(OC(=O)CC)[C@@H](C)C[C@H]2[C@@H]3CCC4=CC(=O)C=C[C@]4(C)[C@@]3(F)[C@@H](O)C[C@@]21C,,,inactive,23.9 µM [fluorescent] (active),,,,inactive,,,3.76 µM (active),inactive,inactive,inactive,,,
CN(C)CCOc1ccccc1Cc1ccccc1 (tested in a mixture with another compound),,,inactive,,,,inactive,inactive,,,inactive,,inactive,,,inactive,
CCOc1ccc(N=C(C)Nc2ccc(OCC)cc2)cc1,inactive,inactive,,inactive,inactive,inactive,,inactive,,,inactive,inactive,inactive,,,inactive,inactive
CCCCCCCN(CC)CCCC(O)c1ccc(NS(C)(=O)=O)cc1 (stereo not drawn),23.7 µM (active),21.1 µM (active),inactive,,,,,inactive,,,,inactive,inactive,,,inactive,
CCCCC(=O)OCC(=O)[C@]1(O)Cc2c(O)c3c(c(O)c2[C@@H](O[C@H]2C[C@H](NC(=O)C(F)(F)F)[C@H](O)[C@H](C)O2)C1)C(=O)c1c(OC)cccc1C3=O,9.44 µM (active),5.96 µM (active),inactive,,,,23.7 µM (active),inactive,,inactive,inactive,,,,inactive,,
CCCCCCCCCCCCCCCCCCCCCC(=O)Nc1ccn([C@@H]2O[C@H](CO)[C@@H](O)[C@@H]2O)c(=O)n1,,18.8 µM (active),inactive,,,,inactive,inactive,-4.2%,,inactive,inactive,inactive,inactive,inactive,inactive,
